Results: paper PMC11024108

Tests used:
[1] = target: Dolichyl-diphosphooligosaccharide--protein glycosyltransferase subunit STT3B (UniProt Q8TCJ2); assay: cross-linking mass spectrometry
[2] = target: Dolichyl-diphosphooligosaccharide--protein glycosyltransferase subunit 2 (UniProt P04844); assay: co-fractionation; co-fractionation; cross-linking mass spectrometry
[3] = target: Large ribosomal subunit protein bL12m (UniProt P52815); assay: cross-linking mass spectrometry
[4] = target: 3-hydroxyacyl-CoA dehydrogenase type-2 (UniProt Q99714); assay: cross-link between two proteins; cross-linking mass spectrometry
[5] = target: Complement component 1 Q subcomponent-binding protein, mitochondrial (UniProt Q07021); assay: as above
[6] = target: Methylcrotonoyl-CoA carboxylase beta chain, mitochondrial (UniProt Q9HCC0); assay: as above
[7] = target: Mitochondrial 10-formyltetrahydrofolate dehydrogenase (UniProt Q3SY69); assay: as above
[8] = target: Polyribonucleotide nucleotidyltransferase 1, mitochondrial (UniProt Q8TCS8); assay: as above
[9] = target: Pyrroline-5-carboxylate reductase 2 (UniProt Q96C36); assay: as above
[10] = target: Spectrin alpha chain, non-erythrocytic 1 (UniProt Q13813); assay: as above
[11] = target: Myeloid-derived growth factor (UniProt Q969H8); assay: cross-linking mass spectrometry
[12] = target: Peptidyl-prolyl cis-trans isomerase B (UniProt P23284); assay: cross-link between two proteins; cross-linking mass spectrometry
[13] = target: Neutral alpha-glucosidase AB (UniProt Q14697); assay: cross-link between two proteins; co-fractionation; cross-linking mass spectrometry
[14] = target: AP-1 complex subunit mu-1 (UniProt Q9BXS5); assay: co-fractionation; cross-linking mass spectrometry
[15] = target: 14-3-3 protein epsilon (UniProt P62258); assay: cross-link between two proteins; cross-linking mass spectrometry
[16] = target: 14-3-3 protein gamma (UniProt P61981); assay: as above
[17] = target: 14-3-3 protein eta (UniProt P68510); assay: as above
[18] = target: 14-3-3 protein theta (UniProt P68254); assay: as above
[19] = target: ATP synthase F(0) complex subunit e, mitochondrial (UniProt P56385); assay: as above
[20] = target: ATP synthase peripheral stalk subunit b, mitochondrial (UniProt P24539); assay: co-fractionation; co-fractionation; cross-linking mass spectrometry
[21] = target: Cytochrome c oxidase subunit 4 isoform 1, mitochondrial (UniProt P13073); assay: cross-link between two proteins; affinity purification or IP with mass spectrometry; cross-linking mass spectrometry
[22] = target: ATP synthase F(1) complex subunit alpha, mitochondrial (UniProt P25705); assay: cross-link between two proteins; cross-linking mass spectrometry
[23] = target: ATP synthase F(1) complex subunit epsilon, mitochondrial (UniProt P56381); assay: as above
[24] = target: ATPase inhibitor, mitochondrial (UniProt Q9UII2); assay: as above
[25] = target: Frataxin, mitochondrial (UniProt Q16595); assay: as above
[26] = target: Trifunctional enzyme subunit beta, mitochondrial (UniProt P55084); assay: as above
[27] = target: ATP synthase peripheral stalk subunit OSCP, mitochondrial (UniProt P48047); assay: as above
[28] = target: NAD kinase 2, mitochondrial (UniProt Q4G0N4); assay: co-fractionation; co-fractionation; cross-linking mass spectrometry
[29] = target: Aldehyde dehydrogenase, mitochondrial (UniProt P05091); assay: cross-link between two proteins; cross-linking mass spectrometry
[30] = target: NADH-ubiquinone oxidoreductase 75 kDa subunit, mitochondrial (UniProt P28331); assay: as above
[31] = target: Cytochrome b-c1 complex subunit 7 (UniProt P14927); assay: as above
[32] = target: Cytochrome b-c1 complex subunit Rieske, mitochondrial (UniProt P47985); assay: co-fractionation; co-fractionation; cross-linking mass spectrometry
[33] = target: Cytochrome c oxidase subunit 6C (UniProt P09669); assay: cross-link between two proteins; cross-linking mass spectrometry
[34] = target: Solute carrier family 25 member 3 (UniProt Q00325); assay: co-fractionation; co-fractionation; cross-linking mass spectrometry
[35] = target: MICOS complex subunit MIC60 (UniProt Q16891); assay: cross-link between two proteins; cross-linking mass spectrometry
[36] = target: Cytochrome b-c1 complex subunit 1, mitochondrial (UniProt P31930); assay: co-fractionation; co-fractionation; cross-linking mass spectrometry
[37] = target: Cytochrome b-c1 complex subunit 2, mitochondrial (UniProt P22695); assay: as above
[38] = target: Electron transfer flavoprotein subunit beta (UniProt P38117); assay: as above
[39] = target: Propionyl-CoA carboxylase beta chain, mitochondrial (UniProt P05166); assay: as above
[40] = target: AP-1 complex subunit beta-1 (UniProt Q10567); assay: cross-link between two proteins; co-fractionation; cross-linking mass spectrometry
[41] = target: AP-2 complex subunit beta (UniProt P63010); assay: as above
[42] = target: BLOC-1-related complex subunit 7 (UniProt Q96B45); assay: as above
[43] = target: Pyruvate dehydrogenase E1 component subunit beta, mitochondrial (UniProt P11177); assay: as above
[44] = target: Ras-related protein Rab-11B (UniProt Q15907); assay: as above
[45] = target: Ras-related protein Rab-1B (UniProt Q9H0U4); assay: as above
[46] = target: ATPase family AAA domain-containing protein 3A (UniProt Q9NVI7); assay: cross-link between two proteins; affinity purification or IP with mass spectrometry; cross-linking mass spectrometry
[47] = target: Cytochrome c oxidase assembly factor 4 homolog, mitochondrial (UniProt Q9NYJ1); assay: as above
[48] = target: MICOS complex subunit MIC19 (UniProt Q9NX63); assay: as above
[49] = target: MICOS complex subunit MIC25 (UniProt Q9BRQ6); assay: as above
[50] = target: Serine/threonine-protein phosphatase PGAM5, mitochondrial (UniProt Q96HS1); assay: as above
[51] = target: TIM double twin CX3C motif protein (UniProt Q96C01); assay: as above
[52] = target: Endoplasmic reticulum membrane protein complex subunit 7 (UniProt Q9NPA0); assay: as above
[53] = target: Thioredoxin-related transmembrane protein 1 (UniProt Q9H3N1); assay: as above
[54] = target: Endoplasmic reticulum resident protein 29 (UniProt P30040); assay: as above
[55] = target: Leucine-rich repeat-containing protein 59 (UniProt Q96AG4); assay: as above
[56] = target: Transmembrane emp24 domain-containing protein 9 (UniProt Q9BVK6); assay: as above
[57] = target: Large ribosomal subunit protein bL12m (UniProt P52815); assay: as above
[58] = target: Mitochondrial import inner membrane translocase subunit Tim29 (UniProt Q9BSF4); assay: as above
[59] = target: Syntaxin-8 (UniProt Q9UNK0); assay: as above
[60] = target: 3-hydroxyisobutyryl-CoA hydrolase, mitochondrial (UniProt Q6NVY1); assay: cross-link between two proteins; cross-linking mass spectrometry
[61] = target: ADP/ATP translocase 2 (UniProt P51881); assay: as above
[62] = target: Bifunctional glutamate/proline--tRNA ligase (UniProt Q8CGC7); assay: as above
[63] = target: BOS complex subunit NOMO2 (UniProt Q5JPE7); assay: as above
[64] = target: Actin-binding protein WASF1 (UniProt Q8R5H6); assay: as above
[65] = target: AP-2 complex subunit beta (UniProt Q9DBG3); assay: as above
[66] = target: AP2-associated protein kinase 1 (UniProt Q3UHJ0); assay: as above
[67] = target: ATP synthase peripheral stalk subunit d, mitochondrial (UniProt Q9DCX2); assay: as above

Thioredoxin-related transmembrane protein 1, sequence (Q9H3N1 whole entry): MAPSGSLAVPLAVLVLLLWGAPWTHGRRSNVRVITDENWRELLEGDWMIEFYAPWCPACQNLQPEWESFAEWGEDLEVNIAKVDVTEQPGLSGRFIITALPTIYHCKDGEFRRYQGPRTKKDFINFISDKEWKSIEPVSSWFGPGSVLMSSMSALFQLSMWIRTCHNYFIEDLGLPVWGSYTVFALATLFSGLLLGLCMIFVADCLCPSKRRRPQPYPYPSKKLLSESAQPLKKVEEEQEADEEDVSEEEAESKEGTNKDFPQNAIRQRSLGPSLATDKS
ATP synthase F(0) complex subunit e, mitochondrial, sequence (P56385 whole entry, one chain of several): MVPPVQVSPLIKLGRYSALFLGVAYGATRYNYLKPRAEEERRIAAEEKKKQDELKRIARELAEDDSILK
AP-2 complex subunit beta (UniProt Q9DBG3), sequence (Q9DBG3 whole entry, one chain of several): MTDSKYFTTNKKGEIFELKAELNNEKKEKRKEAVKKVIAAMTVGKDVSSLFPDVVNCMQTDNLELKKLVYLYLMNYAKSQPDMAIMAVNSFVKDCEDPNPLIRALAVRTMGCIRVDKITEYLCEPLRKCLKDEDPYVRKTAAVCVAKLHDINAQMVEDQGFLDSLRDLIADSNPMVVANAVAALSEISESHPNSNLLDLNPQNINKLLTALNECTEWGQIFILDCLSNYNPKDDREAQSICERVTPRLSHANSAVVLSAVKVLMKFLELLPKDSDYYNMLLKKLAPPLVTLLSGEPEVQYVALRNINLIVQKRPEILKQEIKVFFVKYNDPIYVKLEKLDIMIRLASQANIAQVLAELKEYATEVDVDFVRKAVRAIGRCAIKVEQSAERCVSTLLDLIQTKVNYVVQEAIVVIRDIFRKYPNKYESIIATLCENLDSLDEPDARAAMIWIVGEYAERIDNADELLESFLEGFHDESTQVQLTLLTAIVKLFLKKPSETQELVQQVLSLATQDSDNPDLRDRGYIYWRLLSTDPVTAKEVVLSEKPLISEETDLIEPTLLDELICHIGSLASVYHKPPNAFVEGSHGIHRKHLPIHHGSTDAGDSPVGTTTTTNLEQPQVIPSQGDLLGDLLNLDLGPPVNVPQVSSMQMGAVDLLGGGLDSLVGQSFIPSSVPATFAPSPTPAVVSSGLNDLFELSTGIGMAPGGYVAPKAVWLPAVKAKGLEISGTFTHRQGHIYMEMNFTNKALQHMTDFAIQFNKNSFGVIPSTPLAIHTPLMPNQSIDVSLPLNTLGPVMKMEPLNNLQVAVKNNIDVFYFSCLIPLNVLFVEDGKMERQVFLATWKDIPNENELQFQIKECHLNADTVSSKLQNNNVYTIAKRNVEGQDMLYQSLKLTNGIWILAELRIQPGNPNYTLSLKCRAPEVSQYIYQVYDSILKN
Complement component 1 Q subcomponent-binding protein, mitochondrial, sequence (Q07021 whole entry): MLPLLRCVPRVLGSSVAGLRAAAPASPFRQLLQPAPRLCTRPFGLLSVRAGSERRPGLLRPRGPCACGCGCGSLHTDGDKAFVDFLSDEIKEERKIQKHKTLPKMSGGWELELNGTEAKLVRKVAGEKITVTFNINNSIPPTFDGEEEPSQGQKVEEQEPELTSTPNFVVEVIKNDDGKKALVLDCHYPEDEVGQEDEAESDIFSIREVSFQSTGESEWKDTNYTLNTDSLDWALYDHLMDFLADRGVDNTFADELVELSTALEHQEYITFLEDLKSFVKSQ
3-hydroxyacyl-CoA dehydrogenase type-2, sequence (Q99714 whole entry): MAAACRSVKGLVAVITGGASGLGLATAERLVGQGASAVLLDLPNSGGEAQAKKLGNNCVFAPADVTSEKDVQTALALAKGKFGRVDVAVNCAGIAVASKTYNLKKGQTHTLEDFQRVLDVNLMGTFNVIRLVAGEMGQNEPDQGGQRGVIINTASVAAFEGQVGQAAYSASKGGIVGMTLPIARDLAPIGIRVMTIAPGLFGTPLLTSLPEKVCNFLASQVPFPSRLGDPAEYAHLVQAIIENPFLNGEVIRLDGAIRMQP
AP2-associated protein kinase 1, sequence (Q3UHJ0 whole entry): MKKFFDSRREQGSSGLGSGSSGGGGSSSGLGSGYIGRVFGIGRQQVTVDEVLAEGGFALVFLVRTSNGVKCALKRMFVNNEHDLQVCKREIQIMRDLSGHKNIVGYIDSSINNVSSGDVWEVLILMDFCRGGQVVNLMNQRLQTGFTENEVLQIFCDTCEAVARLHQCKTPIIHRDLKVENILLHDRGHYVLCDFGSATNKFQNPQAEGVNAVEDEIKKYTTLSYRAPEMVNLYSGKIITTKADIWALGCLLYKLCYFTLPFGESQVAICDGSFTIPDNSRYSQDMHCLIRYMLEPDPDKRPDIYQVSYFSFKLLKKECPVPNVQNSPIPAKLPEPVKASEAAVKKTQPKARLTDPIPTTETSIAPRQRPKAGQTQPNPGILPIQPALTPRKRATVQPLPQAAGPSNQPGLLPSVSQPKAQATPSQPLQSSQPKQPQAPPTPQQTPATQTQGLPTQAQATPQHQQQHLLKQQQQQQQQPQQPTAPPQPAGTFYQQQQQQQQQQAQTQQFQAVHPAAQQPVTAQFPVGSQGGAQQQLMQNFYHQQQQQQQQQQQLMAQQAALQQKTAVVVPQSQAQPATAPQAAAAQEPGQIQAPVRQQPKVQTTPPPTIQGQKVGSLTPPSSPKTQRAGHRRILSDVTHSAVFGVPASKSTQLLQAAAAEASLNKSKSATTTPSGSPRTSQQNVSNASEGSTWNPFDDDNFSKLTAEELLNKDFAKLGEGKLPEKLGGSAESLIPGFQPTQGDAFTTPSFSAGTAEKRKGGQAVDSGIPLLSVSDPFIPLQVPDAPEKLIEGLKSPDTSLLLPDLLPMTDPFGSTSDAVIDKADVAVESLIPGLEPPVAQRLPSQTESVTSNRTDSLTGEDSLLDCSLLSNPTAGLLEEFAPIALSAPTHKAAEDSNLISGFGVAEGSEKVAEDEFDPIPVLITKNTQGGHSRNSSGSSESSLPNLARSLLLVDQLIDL
Actin-binding protein WASF1, sequence (Q8R5H6 whole entry): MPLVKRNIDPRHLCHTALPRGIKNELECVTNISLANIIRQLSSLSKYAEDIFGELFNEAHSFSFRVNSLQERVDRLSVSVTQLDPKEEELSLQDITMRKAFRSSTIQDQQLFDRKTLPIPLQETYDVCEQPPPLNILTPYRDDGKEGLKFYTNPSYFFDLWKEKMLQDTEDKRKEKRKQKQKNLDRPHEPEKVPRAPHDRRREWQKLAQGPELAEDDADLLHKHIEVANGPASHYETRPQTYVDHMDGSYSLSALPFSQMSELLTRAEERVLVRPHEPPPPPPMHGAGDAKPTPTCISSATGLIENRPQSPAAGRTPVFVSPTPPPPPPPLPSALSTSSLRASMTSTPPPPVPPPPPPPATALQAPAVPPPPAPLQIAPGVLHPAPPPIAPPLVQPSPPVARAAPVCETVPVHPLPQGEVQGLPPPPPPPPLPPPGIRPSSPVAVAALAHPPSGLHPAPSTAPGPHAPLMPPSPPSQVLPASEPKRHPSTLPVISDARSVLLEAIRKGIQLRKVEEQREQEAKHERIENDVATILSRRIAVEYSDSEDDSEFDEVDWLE
Methylcrotonoyl-CoA carboxylase beta chain, mitochondrial, sequence (Q9HCC0 whole entry): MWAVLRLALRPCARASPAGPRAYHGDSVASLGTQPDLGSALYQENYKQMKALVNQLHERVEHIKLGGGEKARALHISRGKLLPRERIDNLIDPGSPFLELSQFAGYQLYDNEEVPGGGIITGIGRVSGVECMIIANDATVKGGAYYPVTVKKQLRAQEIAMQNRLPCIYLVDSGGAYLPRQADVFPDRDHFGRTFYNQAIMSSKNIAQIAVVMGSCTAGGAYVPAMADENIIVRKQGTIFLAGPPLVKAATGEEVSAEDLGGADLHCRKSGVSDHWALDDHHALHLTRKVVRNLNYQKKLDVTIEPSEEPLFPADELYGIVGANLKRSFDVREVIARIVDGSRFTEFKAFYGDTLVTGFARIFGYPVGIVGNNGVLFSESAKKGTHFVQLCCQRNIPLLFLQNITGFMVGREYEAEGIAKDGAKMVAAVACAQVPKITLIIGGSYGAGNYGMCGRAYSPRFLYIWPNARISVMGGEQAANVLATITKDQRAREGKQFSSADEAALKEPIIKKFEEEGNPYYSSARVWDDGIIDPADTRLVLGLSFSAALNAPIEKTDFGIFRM
3-hydroxyisobutyryl-CoA hydrolase, mitochondrial, sequence (Q6NVY1 whole entry): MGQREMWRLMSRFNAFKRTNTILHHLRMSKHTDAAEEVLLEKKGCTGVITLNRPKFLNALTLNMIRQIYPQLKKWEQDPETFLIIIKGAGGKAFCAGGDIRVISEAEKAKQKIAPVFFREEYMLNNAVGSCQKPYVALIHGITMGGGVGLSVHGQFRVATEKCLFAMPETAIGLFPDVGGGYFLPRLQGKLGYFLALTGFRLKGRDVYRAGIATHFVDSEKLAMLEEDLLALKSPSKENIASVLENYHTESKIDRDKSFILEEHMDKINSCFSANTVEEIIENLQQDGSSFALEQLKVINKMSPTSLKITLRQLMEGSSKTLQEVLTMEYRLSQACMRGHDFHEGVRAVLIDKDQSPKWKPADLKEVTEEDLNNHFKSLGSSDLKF
Cytochrome c, P99999, sequence (P99999 whole entry): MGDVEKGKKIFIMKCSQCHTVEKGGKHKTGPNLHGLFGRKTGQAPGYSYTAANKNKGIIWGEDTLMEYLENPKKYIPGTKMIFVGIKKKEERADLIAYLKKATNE
14-3-3 protein gamma, sequence (P61981 whole entry): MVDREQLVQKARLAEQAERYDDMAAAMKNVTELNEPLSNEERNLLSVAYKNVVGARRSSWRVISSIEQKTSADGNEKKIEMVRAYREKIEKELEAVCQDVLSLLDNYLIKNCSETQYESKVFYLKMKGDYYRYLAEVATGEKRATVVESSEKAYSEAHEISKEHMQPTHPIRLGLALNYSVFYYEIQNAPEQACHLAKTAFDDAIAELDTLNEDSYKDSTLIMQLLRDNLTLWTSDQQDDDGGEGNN

## Dolichyl-diphosphooligosaccharide--protein glycosyltransferase subunit 1, P04843
[1]
  listed as a hit: yes
[2]
  listed as a hit: yes

## Stress-70 protein, mitochondrial, P38646
[3]
  listed as a hit: yes
[4]
  listed as a hit: yes
[5]
  listed as a hit: yes
[6]
  listed as a hit: yes
[7]
  listed as a hit: yes
[8]
  listed as a hit: yes
[9]
  listed as a hit: yes
[10]
  listed as a hit: yes

## Glucosidase 2 subunit beta, P14314
[11]
  listed as a hit: yes
[12]
  listed as a hit: yes
[13]
  listed as a hit: yes

## AP-1 complex subunit beta-1, Q10567
[14]
  listed as a hit: yes

## 14-3-3 protein theta, P27348
[15]
  listed as a hit: yes
[16]
  listed as a hit: yes

## 14-3-3 protein zeta/delta, P63101
[17]
  listed as a hit: yes
[18]
  listed as a hit: yes

## ATP synthase F(0) complex subunit g, mitochondrial, O75964
[19]
  listed as a hit: yes
[20]
  listed as a hit: yes
[21]
  listed as a hit: yes

## NADPH:adrenodoxin oxidoreductase, mitochondrial, P22570
[22]
  listed as a hit: yes
[5]
  listed as a hit: yes

## ATP synthase F(1) complex subunit alpha, mitochondrial, P25705
[23]
  listed as a hit: yes
[24]
  listed as a hit: yes
[25]
  listed as a hit: yes
[26]
  listed as a hit: yes

## Citrate synthase, mitochondrial, O75390
[27]
  listed as a hit: yes
[28]
  listed as a hit: yes

## Aspartate aminotransferase, mitochondrial, P00505
[29]
  listed as a hit: yes
[30]
  listed as a hit: yes

## Cytochrome b-c1 complex subunit 8, O14949
[31]
  listed as a hit: yes
[32]
  listed as a hit: yes

## ADP/ATP translocase 2, P05141
[33]
  listed as a hit: yes
[34]
  listed as a hit: yes

## Cytochrome c, P99999
[35]
  listed as a hit: yes

## Cytochrome b-c1 complex subunit 2, mitochondrial, P22695
[36]
  listed as a hit: yes

## Cytochrome c1, heme protein, mitochondrial, P08574
[37]
  listed as a hit: yes

## Electron transfer flavoprotein subunit alpha, mitochondrial, P13804
[38]
  listed as a hit: yes

## Propionyl-CoA carboxylase alpha chain, mitochondrial, P05165
[39]
  listed as a hit: yes

## AP-2 complex subunit alpha-1, O95782
[40]
  listed as a hit: yes
[41]
  listed as a hit: yes

## Biogenesis of lysosome-related organelles complex 1 subunit 1, P78537
[42]
  listed as a hit: yes

## Pyruvate dehydrogenase E1 component subunit alpha, somatic form, mitochondrial, P08559
[43]
  listed as a hit: yes

## Ras-related protein Rab-11A, P62491
[44]
  listed as a hit: yes

## Ras-related protein Rab-1A, P62820
[45]
  listed as a hit: yes

## Cytochrome c oxidase assembly factor 7, Q96BR5
[46]
  listed as a hit: yes
[47]
  listed as a hit: yes
[48]
  listed as a hit: yes
[49]
  listed as a hit: yes
[50]
  listed as a hit: yes
[51]
  listed as a hit: yes

## ER membrane protein complex subunit 1, Q8N766
[52]
  listed as a hit: yes
[53]
  listed as a hit: yes

## Calnexin, P27824
[54]
  listed as a hit: yes
[55]
  listed as a hit: yes
[53]
  listed as a hit: yes
[56]
  listed as a hit: yes

## Heterogeneous nuclear ribonucleoproteins C1/C2, P07910
[57]
  listed as a hit: yes

## Mitochondrial import inner membrane translocase subunit Tim10, P62072
[58]
  listed as a hit: yes

## Flotillin-1, O75955
[59]
  listed as a hit: yes

## Mitochondrial-processing peptidase subunit alpha, Q10713
[60]
  listed as a hit: yes

## ADP/ATP translocase 1, P48962
[61]
  listed as a hit: yes

## Trifunctional enzyme subunit beta, mitochondrial, P55084
[19]
  listed as a hit: yes

## Isoleucine--tRNA ligase, cytoplasmic, Q8BU30
[62]
  listed as a hit: yes

## BOS complex subunit NOMO3, P69849
[63]
  listed as a hit: yes

## Cytoplasmic FMR1-interacting protein 2, Q5SQX6
[64]
  listed as a hit: yes

## AP-2 complex subunit mu, P84091
[65]
  listed as a hit: yes
[66]
  listed as a hit: yes

## ATP synthase peripheral stalk subunit F6, mitochondrial, P97450
[67]
  listed as a hit: yes

## SH3-containing GRB2-like protein 3-interacting protein 1, Q8VD37
[65]
  listed as a hit: yes
